The values below come from PubChem BioAssay (NCATS).

Inconclusive results are not listed. A call without a number means that no potency is given here. The source made the active and inactive calls. The call rests on the fitted dose curve; in most records, active means well fitted curve in the direction sought with a large enough effect; inconclusive means small, poorly fitted or top-dose-only effect, or another doubt; inactive means no such curve, though single readings can be large; an effect the other way counts as inactive or inconclusive.

Experiment [1] addresses Aldehyde dehydrogenase, mitochondrial (Homo sapiens) (UniProt P05091). Put plainly: qHTS for Inhibitors of the Aldehyde Dehydrogenase Family (ALDH2) Primary screen (AID 2061308; further: nearly all actives have a fitted effect of over 55% in size). (qHTS replaces the single test concentration by a dilution series.)
For experiment [2], the target named is Retinaldehyde dehydrogenase 3 (Homo sapiens) (UniProt P47895). Kind of experiment: qHTS for Inhibitors of the Aldehyde Dehydrogenase Family (ALDH1A3) Primary screen (AID 2061315).

`CCCCNC(=O)c1ccc2c(c1)ncn2-c1cccc(C)c1`: the Potency entry in experiment [1] and in experiment [2] was “inactive” each time.
Consider `O=C(Nc1cccnc1)c1cccs1`, for which the Potency entry in experiment [1] and in experiment [2] was “inactive” throughout.
Take `Cn1cnc(CCNc2ncnc3ccc(-c4ccc5c(c4)OCO5)cc23)c1`: the Potency entry in experiment [1] and in experiment [2] was “inactive” throughout.
With `CC(=O)NC(c1cc(Cl)c2cccnc2c1O)C(C)C` (centres undefined), the Potency result in experiment [1] and in experiment [2] was “inactive” in each case.
Take `FC(F)(F)c1ccccc1-c1nc(NCc2ccc(-c3cccnc3)cc2)c2[nH]cnc2n1`: the Potency result in experiment [1] and in experiment [2] was “inactive” in each case.
With `O=C(Nc1ccc2ccccc2c1)Nc1nnc(-c2ccc(F)cc2)s1`, the Potency entry in experiment [1] and in experiment [2] was “inactive” each time.
As to `Cc1ccc(S(=O)(=O)NCCC(=O)Nc2nc(-c3ccccc3)cs2)cc1`, the Potency result in experiment [1] and in experiment [2] was “inactive” each time.
Regarding `CCCn1c(C)nc2c(N3CCC(N4CCN(C)CC4)CC3)nc(C)nc21`, the Potency result in experiment [1] and in experiment [2] was “inactive” each time.
Regarding `COc1cccc(-c2ccc3ncnc(NCc4ccc5c(c4)OCO5)c3c2)c1`, the Potency result in experiment [1] and in experiment [2] was “inactive” throughout.
With `O=C(CNC(=O)C1CCCCC1)OC(C(=O)c1ccccc1)c1ccccc1` (centres undefined), the Potency result in experiment [1] and in experiment [2] was “inactive” each time.
Take `C=C1C[C@]23C[C@@]1(O)CC[C@H]2[C@@]12C=C[C@H](O)[C@@](C)(C(=O)O1)[C@H]2[C@@H]3C(=O)O`: the Potency result in experiment [1] and in experiment [2] was “inactive” in each case.
For the molecule `C=CCNc1oc(-c2cccnc2)nc1C#N`, the Potency entry in experiment [1] and in experiment [2] was “inactive” each time.
In the case of `Cc1cc2c(s1)c1cnn(Cc3ccccc3F)c(=O)c1n2C(C)C`, the Potency entry in experiment [1] and in experiment [2] was “inactive” each time.
On to `Cc1nnc(-c2ccccc2[N+](=O)[O-])n1CCCn1ccnc1`, for which the Potency entry in experiment [1] and in experiment [2] was “inactive” each time.
Take `CCOC(=O)c1cccc(NC(=O)Nc2nnc(-c3ccncc3)s2)c1`: the Potency entry in experiment [1] and in experiment [2] was “inactive” in each case.
For the molecule `O=C(Nc1nc(-c2ccccc2)cs1)c1ccccc1Cl`, the Potency result in experiment [1] and in experiment [2] was “inactive” in each case.
In the case of `O=C(CSc1ncnc2sc3c(c12)CCCCC3)NCc1ccco1`, the Potency entry in experiment [1] and in experiment [2] was “inactive” each time.
Regarding `Cc1cccc(-c2ccc3ncnc(N(C)Cc4ccco4)c3c2)c1`, the Potency result in experiment [1] and in experiment [2] was “inactive” each time.
In the case of `COc1ccccc1OC1=NS(=O)(=O)c2ccccc21`, the Potency result in experiment [1] and in experiment [2] was “inactive” in each case.
On to `COc1nccc(-c2nc(Nc3ccc(F)c(F)c3)c3ccccc3n2)c1OC`, for which the Potency result in experiment [1] and in experiment [2] was “inactive” in each case.
On to `Cc1cn([C@H]2C[C@H](N[S+](=O)([O-])Cc3ccc([N+](=O)[O-])cc3)[C@@H](CO)O2)c(=O)[nH]c1=O`, for which the Potency result in experiment [1] and in experiment [2] was “inactive” each time.
On to `Cn1c2cc(B(O)O)sc2c2cnn(Cc3c(F)cccc3Cl)c(=O)c21`, for which the Potency entry in experiment [1] and in experiment [2] was “inactive” in each case.
Turning to `Clc1ccccc1-c1ccc2ncnc(NCc3cccnc3)c2c1`, the Potency entry in experiment [1] and in experiment [2] was “inactive” each time.
As to `CCOC(=O)c1ccc(-n2cnc3cc(C(=O)N4CCCCC4)ccc32)cc1`, the Potency entry in experiment [1] and in experiment [2] was “inactive” throughout.
For the molecule `CCn1cnc2c(Nc3ccc(CCC(=O)N=C(N)N)cc3)nc(C#N)nc21`, the Potency result in experiment [1] and in experiment [2] was “inactive” throughout.
Turning to `O=C(O)c1ccc2c(c1)C(=O)N([C@H](Cc1ccc([N+](=O)[O-])cc1)C(=O)O)C2=O`, the Potency result in experiment [1] and in experiment [2] was “inactive” throughout.
Consider `COc1cc(-c2nc(Nc3ccc(F)c(F)c3)c3ccccc3n2)c(F)cn1`, for which the Potency entry in experiment [1] and in experiment [2] was “inactive” throughout.
Turning to `Cc1ccc(CNc2ncnc3ccc(-c4ccc5c(c4)OCO5)cc23)o1`, the Potency result in experiment [1] and in experiment [2] was “inactive” each time.
Take `Cc1nc(NCc2ccccc2)c2nc(-c3ccccc3)n(CCCN3CCOCC3)c2n1`: the Potency result in experiment [1] and in experiment [2] was “inactive” each time.
Consider `Cc1csc(CNc2ncnc3ccc(-c4cccnc4)cc23)c1`, for which the Potency entry in experiment [1] and in experiment [2] was “inactive” in each case.
As for `Cc1ccc(NS(=O)(=O)c2ccc3c(c2)n(C)c(=O)n3C)cc1C`, the Potency result in experiment [1] and in experiment [2] was “inactive” in each case.
`C/C(=C\c1ccsc1)C1Nc2cccc3cccc(c23)N1`: the Potency entry in experiment [1] and in experiment [2] was “inactive” throughout.
